Bioassay records as filed in PubChem.
A selection: hits, their analogues and other compounds. The true share with any hit is near 14%.
Shiga toxin inh: A qHTS for Small Molecule Inhibitors of Shiga Toxin. 290,000 compounds, 9.2% hits. inhibition, % at 38.7 µM. AID 2315, 2010. Vero cells, Shiga toxin protein synthesis inhibition reporter; in the data active means inhibition mostly above about 28%, no sharp cut-off; inactive means mostly below about 43%; further: 0% is about no effect
LmPK inh: qHTS Assay for Inhibitors of Leishmania Mexicana Pyruvate Kinase (LmPK); Q27686; purified LmPK, Kinase-Glo ATP luminescence, 1 h; Potency, µM (series often up to 57.5 µM), for the others: at the top dose activity change, negative = inhibition, hits mostly inhibitors; 290,000 compounds, 0.37% hits; further: potency means the concentration at half of the fitted maximal effect; on the % scale 0 is the no-effect control and ±100 the full control effect
Target sequence (Q27686 whole entry, looked up): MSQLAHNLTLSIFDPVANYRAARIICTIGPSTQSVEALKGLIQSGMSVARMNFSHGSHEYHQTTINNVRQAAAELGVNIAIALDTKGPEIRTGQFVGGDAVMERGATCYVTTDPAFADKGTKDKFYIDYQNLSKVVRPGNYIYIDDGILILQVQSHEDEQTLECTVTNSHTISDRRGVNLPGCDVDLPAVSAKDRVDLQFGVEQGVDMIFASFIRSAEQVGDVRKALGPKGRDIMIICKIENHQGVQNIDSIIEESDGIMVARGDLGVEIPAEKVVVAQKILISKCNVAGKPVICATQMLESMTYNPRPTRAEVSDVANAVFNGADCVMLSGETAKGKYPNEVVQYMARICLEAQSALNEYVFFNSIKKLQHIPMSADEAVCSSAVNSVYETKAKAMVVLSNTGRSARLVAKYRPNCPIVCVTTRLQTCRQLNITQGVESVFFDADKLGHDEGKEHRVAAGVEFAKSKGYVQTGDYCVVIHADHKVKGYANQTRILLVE
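Purified LmPK (0.1 nM) converted ADP (0.1 mM) to ATP with PEP (0.5 mM) in imidazole buffer pH 7.2 with KCl and MgCl2, 1 h at room temperature. ATP was read by Kinase-Glo luminescence; data normalized to uninhibited and no-enzyme controls.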
CHX counter: Cycloheximide Counterscreen for Small Molecule Inhibitors of Shiga Toxin. cell reporter, cycloheximide protein synthesis inhibition counterscreen. AID 2314, 2010. max response, %. 300,000 compounds, 12% hits; in the data active means max response mostly above about 13%, no sharp cut-off; inactive means mostly below about 14%; further: read at 38.3 µM for the half of the compounds with a filed dose; 0% is about no effect
Giardia FBPA inh: qHTS Assay for Inhibitors of Fructose-1,6-bisphosphate Aldolase from Giardia Lamblia | A8B2U2 | purified Giardia FBPA | Potency, µM (series often up to 59.6 µM), without a hit: at the highest dose activity, negative = inhibition, most hits filed as inhibitors | 290,000 compounds, 0.71% hits; further: potency means the concentration at half of the fitted maximal effect; on the % scale 0 is the no-effect control and ±100 the full control effect; nearly all actives have a fitted effect of over 55% in size
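Giardia FBPA (40 nM reagent) was preincubated 10 min at RT with compound (up to 57.5 uM final), then substrate plus GAPDH/TPI/NAD/arsenate coupling system with diaphorase/resazurin was added; resorufin fluorescence (525/598 nm) was read after 20 min.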
NS1 inh: qHTS Assay for Inhibitors of Influenza NS1 Protein Function; AID 2326, 2010; Potency, µM (top dose mostly 46.1 µM), for the others: at the top dose activity, positive = more growth; 270,000 compounds, 0.4% hits; calls by dose curve; further: potency means the concentration at half of the fitted maximal effect; actives are rising curves; nearly all actives have a fitted effect of over 50% in size
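In this qHTS, NS1 from influenza A is expressed in budding yeast, where it slows growth. Cells are switched from glucose to 2% galactose medium (pH 6.0, -URA), treated with compound, and growth recovery is read at OD600.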
* hit, by the source's call; ? = inconclusive; · = no result shown; + = active, no number; [ ] = remark or other dose. Unless noted, the call rests on the fitted dose curve; in most records, active means well fitted curve in the direction sought with a large enough effect; inconclusive means small, poorly fitted or top-dose-only effect, or another doubt; inactive means no such curve, though single readings can be large; an effect the other way counts as inactive or inconclusive.

SMILES | Shiga toxin inh | LmPK inh | CHX counter | Giardia FBPA inh | NS1 inh
Cc1nc2ccc(NC(=O)c3ccc4ccccc4n3)cc2s1 | 102* | -2% | 28* | 11% | ·
CC(=O)/C(N=Nc1ccc(SC(F)F)cc1)=C(\C)O | 59* | -10% | 44* | -15% | ·
CC1CCC(C(C)C)C(OC(=O)COC(=O)c2cc(O)ccc2N)C1 (stereo unspecified) | 57* | 2% | 24* | -10% | ?
CC(C)COC(=O)c1ccc(NC(=O)C2C3CCC(C3)C2C(=O)O)cc1 (stereo unspecified) | 74* | -4% | 62* | 24% | -7%
C/C(N)=C(/C#N)C(=O)CSc1nnc(Nc2cccc(C)c2)s1 | 67* | 9% | 31* | -8% | -1%
O=C(NCc1ccccc1)C12CC3CC(CC(Br)(C3)C1)C2 | 1 | 3% | 1 | -1% | 15%
CCOC(=O)CCCNC(=O)CCNC(=O)c1ccc(OCC(C)C)cc1 | -2 | -1% | -3 | 4% | 1%
Cc1cccc2cc3ccc4ccccc4c3cc12 | · | · | · | · | 7%
Cc1ccc(-n2[nH]c(C)c(C=Nc3ccc(S(=O)(=O)Nc4nccs4)cc3)c2=O)cc1 | -9 | ? | -1 | 1% | 28%
N#C/C(=C\c1cccs1)C(=O)Nc1ccccn1 | 40 | ? | 36* | 1% | -2%
O=C(CSc1nnc(CNC(=O)c2ccccc2)o1)c1ccccc1 | -3 | -4% | -1 | -2% | 7%
Cc1ccccc1-c1ccc2ncnc(N3CCNCC3)c2c1 | · | · | · | 7% | ·
Cn1c(/C=C/c2ccccc2)nc2ccccc21 | -13 | 5µM* | 11 | -27% | -49%
N#CCC(=O)N/N=C\c1ccccc1OC/C=C/c1ccccc1 | 77* | -3% | 50* | · | 2%
Cc1cc(OCC(=O)N(Cc2ccccc2)C2CCS(=O)(=O)C2)ccc1Cl (stereo unspecified) | -4 | -7% | -3 | · | 1%
Cc1ccccc1Oc1ccc(Oc2ccccc2C)nn1 | 116* | 1% | 31* | 5% | -7%
CCCCn1c(NC(=O)c2ccco2)c(S(=O)(=O)c2ccc(C)cc2)c2nc3ccccc3nc21 | 1 | -4% | -2 | ? | 16%
CC(/C=C1\SC(=O)N(CC(=O)Nc2cccc(O)c2)C1=O)=C\c1ccccc1 | 11 | 10% | 11 | -1% | 12%
C[N+](C)([O-])CCC=C1c2ccccc2CCc2ccccc21 | · | · | · | · | -11%
CCN(CC)c1ccc(/C=N/N2CCN(c3ccccn3)CC2)cc1 | -8 | 4% | 2 | 4% | 1%
COc1ccc(-c2noc(C3CCCN(C(=O)c4cccc(C)c4)C3)n2)cc1 (stereo unspecified) | · | -4% | -3 | 6% | -24%
CC(C)N=C1NN=C(c2cccs2)CS1 | 54* | -13% | 35* | 1% | ·
O=C(CSc1nnc(CNC(=O)c2ccc(F)cc2)o1)Nc1nccs1 | -5 | -2% | -1 | 10% | 11%
CCN1CCC[C@H]1CNC(=O)c1c(O)c(Cl)cc(Cl)c1OC | -5 | -3% | 7 | ? | -4%
Cn1c(CN2CCCC2)nc2cc(NC(=O)COc3ccc(Cl)cc3)ccc21 | -1 | -9% | -3 | 5% | -40%
SMILES | Shiga toxin inh | LmPK inh | CHX counter | Giardia FBPA inh | NS1 inh
CCOc1ccc(NC(=O)[C@@H](NC(=O)OCc2ccccc2)[C@@H](C)CC)cc1 | -8 | -5% | -1 | 2% | -5%
CCCc1cc(C(=O)NC2CCCN(Cc3ccccc3F)C2)no1 (stereo unspecified) | -4 | 8% | -2 | · | -5%
CN(C)c1ccc(NC(=O)CSc2nnc(C3CCCCC3)n2N)cc1 | 31* | 8% | 24* | 13% | 9%
O=C(CCc1ccccc1)NNC(=O)c1ccco1 | 22 | 0% | 0 | -7% | 6%
COc1ccccc1N/C=C(\C#N)c1nc2ccccc2[nH]1 | 2 | 0% | 12 | 2% | -1%
Cc1cnc(C(=O)Nc2nnc(C)s2)cn1 | 9 | -3% | -2 | -5% | 9%
COc1cccc(C(=O)O/N=C(\N)c2ccc(C)cc2)c1 | 83* | -10% | 57* | -10% | -34%
CCc1ccc(NC(=S)Nc2cc(OC)c(NC(=O)C(C)C)cc2OC)cc1 | 16 | 3% | 23* | -26% | -3%
CCOC(=O)c1c(C)nc(-c2ccccc2)nc1NC(=O)CC | 70* | -1% | 24* | 1% | ?
Cc1ccc(CSc2ncnc3ccccc23)cc1 | 34 | -1% | 21* | 0% | -7%
O=C(c1cc(COc2ccc(F)cc2F)on1)N1CCSCC1 | 85* | -12% | 58* | 6% | ?
O=C(NCc1ccco1)Nc1ccc(Br)cc1 | 66* | 2% | 21 | -1% | -35%
C[C@@]1(C(=O)O)NCCc2cc(O)c(O)cc21 | · | · | · | 13µM* | ·
FC(F)(F)c1cccc(NC(=S)N2CCCCCC2)c1 | 19 | 0% | 5 | -19% | ·
Cc1ccccc1CC(=O)N1CCN(C(=O)C2CCCO2)CC1 (stereo unspecified) | -19 | -20% | 2 | · | 2%
Cn1c(SCc2c(F)cccc2Cl)nnc1-c1cccs1 | 68* | 0% | 28* | -4% | -10%
COc1cc2c(cc1OC)-c1n[nH]c(=S)n1C(C)(C)C2 | -5 | 18µM* | 4 | -10% | ·
Cc1cc(Cl)cc(Cl)c1OCCCCN(C)C | -17 | -5% | 47* | -17% | -5%
O=C(NC(=S)Nc1cccc(F)c1)c1cccc([N+](=O)[O-])c1 | 67* | 0% | 20* | ? | -4%
Cc1nn(C)cc1-c1n[nH]c(=S)n1-c1ccc(Cl)cc1 | -6 | 7.9µM* | -4 | -16% | 4%
Nc1ccccc1Nc1cc(-c2cccc(Cl)c2)nn1-c1ccccc1 | + | 1% | 20* | 0% | 22%
CNC(=O)COC(=O)c1ccccc1C(=O)c1ccc(Cl)c([N+](=O)[O-])c1 | 41 | 8% | 33* | -12% | ·
O=C(Nc1ccc2c(c1)OCO2)c1cn(Cc2ccc(F)cc2)nn1 | 42* | 2% | 18 | 1% | 0%
CC[C@H](C)[C@H](NC(=O)[C@H](CCC(=O)O)NC(=O)[C@H](CO)NC(=O)[C@@H](NC(=O)[C@H](C)N)C(C)C)C(=O)N[C@@H](CCC(N)=O)C(=O)N[C@@H](CC(C)C)C(=O)N[C@@H](CCSC)C(=O)N[C@@H](Cc1cnc[nH]1)C(=O)N[C@@H](CC(N)=O)C(=O)N[C@@H](CC(C)C)C(=O)NCC(=O)N[C@@H](CCCCN)C(=O)N[C@@H](Cc1cnc[nH]1)C(=O)N[C@@H](CC(C)C)C(=O)N[C@@H](C)C(=O)N[C@@H](CO)C(=O)N[C@H](C(=O)N[C@@H](CCC(=O)O)C(=O)N[C@@H](CCCNC(=N)N)C(=O)N[C@@H](CCSC)C(=O)N[C@@H](CCC(N)=O)C(=O)N[C@@H](Cc1c[nH]c2ccccc12)C(=O)N[C@@H](CC(C)C)C(=O)N[C@@H](CCCNC(=N)N)C(=O)N[C@@H](CCCCN)C(=O)N[C@@H](CCCCN)C(=O)N[C@@H](CC(C)C)C(=O)N[C@@H](CCC(N)=O)C(=O)N[C@@H](CC(=O)O)C(=O)N[C@H](C(=O)N[C@@H](Cc1cnc[nH]1)C(=O)N[C@@H](CC(N)=O)C(=O)N[C@@H](Cc1ccccc1)C(=O)O)C(C)C)C(C)C | 8 | · | -4 | 1% | ·
NC(=O)c1ccccc1NC(=O)/C=C/c1ccccc1 | 63* | ? | 34* | -2% | -12%
CC(=O)c1ccc(NC(=O)c2ccc3nc(C)sc3c2)cc1 | · | 0% | 87* | 0% | 9%
